Here are results for six compounds from PubChem BioAssay (Tox21).

SMILES strings stand for the structures. Values joined by “and” are separate entries in the source; they are usually repeats but may differ in a detail not shown here. Identical values can stand only once. Results filed as inconclusive are left out. Active and inactive are the calls of the source. Unless noted, the call rests on the fitted dose curve; in most records, active means well fitted curve in the direction sought with a large enough effect in the repeat runs; inconclusive means weak or mixed curves; inactive means no such curve, though single readings can be large; an effect the other way counts as inactive or inconclusive.

Test [1] deals with Luciferin 4-monooxygenase (Photinus pyralis) (UniProt P08659). Put plainly: qHTS assay to identify small molecule inhibitors of firefly luciferase (AID 1224835). Further: nearly all actives have a fitted effect of over 25% in size. The essentials:
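Biochemical qHTS: compounds run as interplate titrations against purified firefly enzyme, with D-luciferin and ATP each at its KM concentration. Light output recorded by CCD imaging.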

Test [2] in a line: qHTS assay to identify small molecule agonists of the constitutive androstane receptor (CAR) signaling pathway - cell viability counter screen (AID 1224836). Further: nearly all actives have a fitted effect of over 45% in size. The essentials: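 Counter screen multiplexed with the CAR reporter readout: HepG2 cells co-transfected with hCAR and the CYP2B6-2.2kb construct receive a 15-concentration compound series and 0.75 uM PK11195 (final), then CellTiter-Fluor fluorescence is read after 23 h.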

Test [3] is described as follows: qHTS assay to identify small molecule antagonists of the constitutive androstane receptor (CAR) signaling pathway - cell viability counter screen (AID 1224837). Further: nearly all actives have a fitted effect of over 45% in size. The essentials:
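To flag cytotoxic false antagonists, HepG2 hCAR/CYP2B6-2.2kb cells were treated 23 hr with 15-concentration compound series and 50 nM CITCO at 37 C/5% CO2; CellTiter-Fluor fluorescence was the measured end point.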
On the technique in general: qHTS replaces the single test concentration by a dilution series.

For test [4], the target named is Nuclear receptor subfamily 1 group I member 3 (Homo sapiens) (UniProt Q14994). The experiment in a line: qHTS assay to identify small molecule antagonists of the constitutive androstane receptor (CAR) signaling pathway (AID 1224838).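 Further: HepG2 cells stably expressing hCAR with CYP2B6 luciferase reporter stimulated by CITCO; nearly all actives have a fitted effect of over 40% in size.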 An outline of the steps: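 Human hepatoma HepG2 cells expressing hCAR and a CYP2B6 promoter (2.2 kb) luciferase construct; compound titration (15 points) with 50 nM CITCO final, 24 h at 37 C/5% CO2; luminescence via ONE-Glo after 30 min at room temperature.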
Sequence of Nuclear receptor subfamily 1 group I member 3 (Homo sapiens) (Q14994 whole entry, looked up): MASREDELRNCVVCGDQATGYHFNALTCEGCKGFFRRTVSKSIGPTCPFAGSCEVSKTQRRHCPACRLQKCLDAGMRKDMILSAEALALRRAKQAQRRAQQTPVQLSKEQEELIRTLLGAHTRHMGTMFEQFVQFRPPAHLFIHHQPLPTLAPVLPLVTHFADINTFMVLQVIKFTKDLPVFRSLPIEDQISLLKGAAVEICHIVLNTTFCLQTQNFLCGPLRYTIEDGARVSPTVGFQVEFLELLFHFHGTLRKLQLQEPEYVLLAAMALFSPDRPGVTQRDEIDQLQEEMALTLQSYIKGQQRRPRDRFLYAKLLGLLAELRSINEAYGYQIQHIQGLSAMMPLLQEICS

For test [5] the target is unchanged. The experiment in a line: qHTS assay to identify small molecule agonists of the constitutive androstane receptor (CAR) signaling pathway (AID 1224839). Further: nearly all actives have a fitted effect of over 15% in size. Further: potency means the concentration at half of the fitted maximal effect. An outline of the steps: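 A 15-concentration quantitative screen uses HepG2 cells co-transfected stably with human CAR and CYP2B6-2.2kb reporter. Treatment lasts 24 h with 0.75 uM PK11195 final present; ONE-Glo luminescence is the signal.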

Test [6] is described as follows: qHTS assay to identify small molecule antagonists of the estrogen related receptor signaling pathway with the pleiotropic PPARgamma coactivator (PGC) from Tox21 10K library - cell viability counter screen (AID 1224840; active means well fitted cell-killing curve with a large enough effect in the repeat runs, not every such curve was filed as active; further: nearly all actives have a fitted effect of over 40% in size). The essentials:
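Seeded PGC/ERR cells (2,000/well, 6 h, 37 C/5% CO2) get compound by pin tool; 17.5 h incubation at 37 C; CellTiter-Fluor added, 30 min, fluorescence measured.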

The nature of test [7]: qHTS assay to identify small molecule antagonists of the estrogen related receptor signaling pathway with the pleiotropic PPARgamma coactivator (PGC) from Tox21 10K library (AID 1224841; call rule not given here; further: actives are mostly falling curves and most rising ones were filed inactive; nearly all actives have a fitted effect of over 50% in size). The essentials: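 Test chemicals dissolved in DMSO were applied to pre-incubated (6 h) PGC/ERR cells at 2,000 cells/well for an 18 h, 37 C treatment; reporter luminescence was then read using One-Glo.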

Test [8] can be described thus: qHTS assay to identify small molecule agonists of the estrogen related receptor signaling pathway with the pleiotropic PPARgamma coactivator (PGC) from Tox21 10K library (AID 1224842). Further: nearly all actives have a fitted effect of over 15% in size. The essentials: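 PGC/ERR reporter cell line, 2,000 cells per well, incubated 6 h at 37 C before 23 nL compound in DMSO was added. After 18 h at 37 C, One-Glo luminescence read following 30 min at room temperature.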

Test [9] addresses Thyrotropin receptor (Homo sapiens) (UniProt P16473). The experiment in a line: qHTS assay to identify small molecule agonists of the thyroid stimulating hormone receptor (TSHR) signaling pathway (AID 1224843; calls by dose curve; further: nearly all actives have a fitted effect of over 45% in size). An outline of the steps:
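HEK293/TSHR, 800 cells/well; cpd 30 min RT; add cAMP-d2 + anti-cAMP-cryptate, 1 h RT; fluorescence read on plate reader. 15-pt titration, n=3.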

A short description of test [10]: qHTS assay to identify small molecule agonists of the hypoxia (HIF-1) signaling pathway - cell viability counter screen (AID 1224844; calls by dose curve; further: nearly all actives have a fitted effect of over 50% in size). An outline of the steps:
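HRE-bla ME-180; 0.5% dFBS; cpd 17 h, 37C, 5% CO2; CellTiter-Glo lum., 30 min RT, post-FRET read, same wells.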

Test [11] can be described thus: qHTS assay to identify small molecule agonists of the hypoxia (HIF-1) signaling pathway (AID 1224846; active means well fitted activation curve with a large enough effect in the signal ratio in the repeat runs, not every such curve was filed as active; the % refers to the signal ratio). An outline of the steps: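 Reporter induction in HRE-bla ME-180 cells is taken as agonism: cells sit 5 hrs after plating, receive compounds or DMSO only, incubate 17 hrs at 37C under 5% CO2, and are loaded with CCF4-AM for beta-lactamase FRET measurement.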
Test [12] in a line: qHTS assay to identify small molecule antagonists of the estrogen related receptor (ERR) signaling pathway from Tox21 library (AID 1224848). Further: nearly all actives have a fitted effect of over 50% in size. Further: potency means the concentration at half of the fitted maximal effect. An outline of the steps:
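Compounds dissolved in DMSO are pin-transferred onto ERR reporter cells (2,000 per well) that have settled for 6 h at 37 C. Plates then incubate 18 h at 37 C before ONE-Glo luciferase reagent and a luminescence read 30 min later.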

Test [13] is described as follows: qHTS assay to identify small molecule agonists of the estrogen related receptor (ERR) signaling pathway from Tox21 library (AID 1224849; calls by dose curve; further: nearly all actives have a fitted effect of over 15% in size). As to conditions: ERR reporter cell line, ONE-Glo luciferase, 18 h. An outline of the steps:
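Tox21 compounds tested for ERR agonism in an NTP reporter cell line: 18 h treatment at 37 C, then ONE-Glo luminescence.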

Test [14] in a line: qHTS RealTime-Glo MT Cell Viability Assay in HepG2 cells - 24 hour (AID 1224867). Further: nearly all actives have a fitted effect of over 50% in size. An outline of the steps:
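qHTS, HepG2, 600 cells/well, RealTime-Glo (NanoLuc + prosubstrate) added with cells; 5 h preincubation; DMSO compound addition; 37 C; luminescence at 0/8/16/24/32/40 h.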

The nature of test [15]: qHTS RealTime-Glo MT Cell Viability Assay in HEK293 cells - 32 hour (AID 1224868). An outline of the steps:
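Assay medium contained NanoLuc luciferase plus cell-permeant prosubstrate, added with HEK293 cells at 600 cells/well. After 5 h at 37 C/5% CO2 compounds were added; plates stayed at 37 C for 40 h with serial luminescence reads.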

Test [16] can be described thus: qHTS RealTime-Glo MT Cell Viability Assay in HepG2 cells - 40 hour (AID 1224870). Further: nearly all actives have a fitted effect of over 50% in size. The essentials: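 HepG2 cells (600/well) mixed with RealTime-Glo MT reagent, settled 5 h at 37 C/5% CO2 before compound addition. Nonlytic NanoLuc luminescence from viable-cell prosubstrate reduction read repeatedly during 40 h treatment at 37 C.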
Test [17] in a line: qHTS assay to identify small molecule agonists of H2AX (AID 1224845; active means well fitted activation curve with a large enough effect in the signal ratio in the repeat runs, not every such curve was filed as active; the % refers to the signal ratio). An outline of the steps:
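Wild-type CHO-K1 cells, plated overnight, exposed 3hr at 37C to 15 concentrations (0.76% DMSO final). Lysed, then HTRF anti-pH2AX (S139) cryptate and anti-H2AX-d2 antibodies, 24 hr room temperature; 665/620 nm emission read.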

The nature of test [18]: A CellTox Green Cytotoxicity Assay to monitor cytotoxicity in HEK293 cells - 0 hour (AID 1224869). Further: nearly all actives have a fitted effect of over 50% in size. An outline of the steps:
(§1)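 Tox21 screen in HEK293: membrane-impermeant cyanine dye fluoresces on binding dead-cell DNA; compound pinned 5 h post-seeding, plates held at 37 C, signal read repeatedly through 40 h.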

Test [19] can be described thus: A CellTox Green Cytotoxicity Assay to monitor cytotoxicity in HEK293 cells - 40 hour (AID 1224871). Further: nearly all actives have a fitted effect of over 45% in size. Further: potency means the concentration at half of the fitted maximal effect. The essentials:
as §1

A short description of test [20]: qHTS assay to identify small molecule agonists of H2AX - cell viability counter screen (AID 1224847; calls by dose curve; further: top concentration of the series differs between compounds; nearly all actives have a fitted effect of over 30% in size). An outline of the steps:
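We seed wild-type CHO-K1 cells overnight, treat them for 3 hr at 37C with compounds in 15-concentration series, and quantify remaining viability by CellTiter-Glo luminescence.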
On the % scale 0 is the no-effect control and ±100 the full control effect.

Sequence of Luciferin 4-monooxygenase (Photinus pyralis) (P08659 whole entry, looked up): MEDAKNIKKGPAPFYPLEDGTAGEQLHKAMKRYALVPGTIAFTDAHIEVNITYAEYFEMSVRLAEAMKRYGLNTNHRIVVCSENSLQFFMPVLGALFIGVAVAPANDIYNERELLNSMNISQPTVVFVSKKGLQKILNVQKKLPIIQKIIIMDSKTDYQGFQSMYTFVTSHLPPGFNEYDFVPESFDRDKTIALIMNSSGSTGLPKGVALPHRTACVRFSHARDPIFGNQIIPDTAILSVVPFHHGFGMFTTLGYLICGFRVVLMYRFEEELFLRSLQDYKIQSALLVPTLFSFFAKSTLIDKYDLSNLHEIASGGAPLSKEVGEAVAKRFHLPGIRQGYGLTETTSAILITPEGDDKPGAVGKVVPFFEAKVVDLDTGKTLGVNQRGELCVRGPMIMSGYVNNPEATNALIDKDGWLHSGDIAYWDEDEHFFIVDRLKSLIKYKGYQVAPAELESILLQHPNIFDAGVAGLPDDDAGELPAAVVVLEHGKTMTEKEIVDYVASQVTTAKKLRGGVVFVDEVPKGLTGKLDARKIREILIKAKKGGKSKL
Sequence of Thyrotropin receptor (Homo sapiens) (P16473 whole entry, looked up): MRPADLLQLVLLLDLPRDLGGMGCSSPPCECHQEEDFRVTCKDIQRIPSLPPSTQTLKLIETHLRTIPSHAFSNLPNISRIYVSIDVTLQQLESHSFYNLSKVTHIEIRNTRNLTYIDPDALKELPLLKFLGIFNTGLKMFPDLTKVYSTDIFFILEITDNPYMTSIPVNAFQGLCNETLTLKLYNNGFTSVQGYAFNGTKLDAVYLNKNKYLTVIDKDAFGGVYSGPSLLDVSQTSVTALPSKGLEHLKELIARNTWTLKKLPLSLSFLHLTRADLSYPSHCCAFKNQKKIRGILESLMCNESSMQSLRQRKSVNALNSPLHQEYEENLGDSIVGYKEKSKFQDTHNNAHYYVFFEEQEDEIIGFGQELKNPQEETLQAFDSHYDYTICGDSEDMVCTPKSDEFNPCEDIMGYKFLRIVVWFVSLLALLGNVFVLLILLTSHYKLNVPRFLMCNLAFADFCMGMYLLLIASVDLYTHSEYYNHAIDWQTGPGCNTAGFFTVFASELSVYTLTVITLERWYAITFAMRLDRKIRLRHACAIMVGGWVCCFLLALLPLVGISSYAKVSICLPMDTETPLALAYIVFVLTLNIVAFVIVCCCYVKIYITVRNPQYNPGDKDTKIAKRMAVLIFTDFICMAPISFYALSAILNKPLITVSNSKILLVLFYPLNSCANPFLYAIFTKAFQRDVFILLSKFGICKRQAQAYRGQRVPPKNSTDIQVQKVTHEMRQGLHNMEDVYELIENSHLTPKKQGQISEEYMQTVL

Take `CCOC(=O)C(C#N)=C(c1ccccc1)c1ccccc1`: the Potency entry in test [1], in test [2], in test [3], in test [4], in test [6] and in test [7] was “inactive” each time. Moreover, the Potency result in test [8], in [9], in test [10], in test [11], in test [14] and in test [15] was “inactive” in each case. Besides, in [16], the Potency result is “inactive”. The Potency was 3.86 µM (active) and 3.76 µM (active) in [5]; 48.6 µM (active) in [12]. Besides, the activity change, positive = activation in [13] (at 42.5 µM (top of the series)) is -21.7% (inactive); in test [13] (at 92.4 µM (top of the series)), -34.2% (inactive).
Take `CCC(C)c1ccccc1O` (centres undefined): the Potency result in test [1], in [2], in [3], in test [4], in test [5] and in test [6] was “inactive” each time. The Potency entry in test [7], in test [8], in test [9], in [10], in test [11] and in test [12] was “inactive” throughout. For the same compound, the Potency entry in test [14], in test [15] and in test [18] was “inactive” throughout. Further, the result in test [17] was inactive. Besides, the activity change, positive = activation in test [13] (at 92.4 µM (top of the series)) was -6.99% (inactive) and 2.48% (inactive). In [19], the Potency is 34.4 µM (active).
`c1ccc2cc(Nc3ccc(Nc4ccc5ccccc5c4)cc3)ccc2c1`: the Potency result in [1], in [2], in [3], in test [4], in [5] and in [6] was “inactive” in each case. Besides, the Potency entry in test [7], in test [8], in test [10], in test [11], in [20] and in test [12] was “inactive” throughout. Further, the Potency entry in test [14], in [15], in [18], in test [16] and in test [19] was “inactive” each time. Further, the call in [17] was inactive. For the same compound, in test [13] (at 92.4 µM (top of the series)), the activity change, positive = activation is 1.47% (inactive) and 5.2% (inactive).
Turning to `CCCC(=O)O`, the Potency result in test [1], in test [2], in [3], in test [4], in [5] and in [6] was “inactive” throughout. The Potency result in test [7], in [8], in test [9], in test [10], in [11] and in test [20] was “inactive” in each case. Also, the Potency entry in test [12], in [14], in test [15], in test [18], in test [16] and in test [19] was “inactive” each time. Also, in test [17], the outcome was inactive. Also, the activity change, positive = activation in test [13] (at 92.4 µM (top of the series)) is 4.22% (inactive) and -0.802% (inactive).
Consider `O=[N+]([O-])c1ccc2c(c1)Cc1ccccc1-2`, for which the Potency entry in test [1], in test [2], in test [3], in test [4], in [6] and in test [7] was “inactive” each time. Also, the Potency entry in test [9], in test [10], in test [11], in test [20], in test [12] and in test [14] was “inactive” in each case. Also, the Potency entry in test [15], in [16] and in [19] was “inactive” throughout. For the same compound, the Potency in test [5] is 54.4 µM (active). Further, the activity change, positive = activation in [13] (at 92.4 µM (top of the series)) was 1.03% (inactive) and -0.93% (inactive).
`O=c1oc(=O)c2cc3c(=O)oc(=O)c3cc12`: the Potency result in test [1], in [2], in test [3], in [4], in test [5] and in [6] was “inactive” throughout. The Potency result in test [7], in [8], in test [10], in test [11], in [12] and in test [14] was “inactive” in each case. Further, the Potency entry in [15], in test [18], in test [16] and in test [19] was “inactive” throughout. In test [17], the call was inactive. In addition, in test [13] (at 92.4 µM (top of the series)), the activity change, positive = activation is 1.24% (inactive) and 2.94% (inactive).
